Reference: PubChem BioAssay
Unmarked numbers belong to inactive results. Calls of active or inactive are those of the source.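 Rule for the calls: active = inhibition above the hit cutoff set in the earlier primary screen (cut at about 27% in these data); inactive = the rest.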

target: Protein phosphatase methylesterase 1 (Homo sapiens) (UniProt Q9Y570); assay: PME-1 inhibitor activity retest, confirmation, biochemical, fluorescence polarization, FP-Rh probe, triplicate (AID 2171); conditions: recombinant PME-1, FP-Rh probe fluorescence polarization; at 5.9 µM; active compounds read high;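 note: 0% = enzyme with DMSO and 100% = wells lacking PME-1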
Sequence (Q9Y570 whole entry, looked up): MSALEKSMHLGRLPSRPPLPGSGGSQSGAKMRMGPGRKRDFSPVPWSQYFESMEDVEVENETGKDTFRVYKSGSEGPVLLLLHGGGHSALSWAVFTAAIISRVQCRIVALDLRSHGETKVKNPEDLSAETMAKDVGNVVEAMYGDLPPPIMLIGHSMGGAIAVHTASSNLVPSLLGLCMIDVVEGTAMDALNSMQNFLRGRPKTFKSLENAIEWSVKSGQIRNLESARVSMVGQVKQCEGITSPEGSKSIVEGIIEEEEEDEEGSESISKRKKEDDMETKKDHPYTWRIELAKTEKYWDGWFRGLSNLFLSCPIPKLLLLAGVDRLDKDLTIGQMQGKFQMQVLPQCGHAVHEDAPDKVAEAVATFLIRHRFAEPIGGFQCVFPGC

SMILES | inhibition
Cc1ccc(S(=O)(=O)c2nnn3c2nc(N2CCOCC2)c2ccccc23)c(C)c1 | 21.9%
COc1ccc(/C=N/Nc2nc3ccccc3o2)cc1O | 29.9% (active)
COc1ccc(NS(=O)(=O)c2ccc3oc(Nc4ccc5c(c4)OCCO5)nc3c2)cc1 | 12.1%
COc1ccc(NC(=O)Nc2nnc(N3CCCCC3C)s2)cc1OC (stereo not given) | 43.7% (active)
CCC1Sc2ccc(S(=O)(=O)CCC(=O)Nc3ccc(OC(F)(F)F)cc3)cc2NC1=O (stereo not given) | 17.3%
COc1ccc(NC(=O)Nc2cccc([N+](=O)[O-])c2)cc1Cl | 2.05%
COc1cc2c(cc1NC(=O)Nc1cccc(C)c1)oc1ccccc12 | 12.2%
COc1ccc(Nc2ncnc3sc(-c4ccccc4)cc23)cc1OC | 6.82%
CCCn1c(CCC(=O)Nc2ccccc2Cc2ccccc2)nc2cc(S(=O)(=O)N3CCOCC3)ccc21 | 45.4% (active)
Nc1c(N2CCCC2)cc(Cl)c2nonc12 | 18.8%
CCn1c2ccccc2c2cc(NC(=O)c3ccccc3[N+](=O)[O-])ccc21 | 20.3%
O=C(Nc1ccc([N+](=O)[O-])cc1)Nc1ccc2[nH]c(=O)[nH]c2c1 | -15.6%
CC#CCN1c2ccccc2[C@]23C[C@@H](C(=O)OC)N(C(=O)c4cc(C)oc4C)C2=NC(C(=O)OC)=C(C(=O)OC)[C@H]13 | 29.6% (active)
Cc1cc(C)c2[nH]c(O)c(N=NC(=O)c3cc4c(s3)CCCC4)c2c1 | 31.9% (active)
Cc1cc(Br)ccc1N=C1NC(=O)CS1 | -3.07%
O=C(N/N=C/c1c(O)ccc2ccccc12)Nc1ccccc1 | 35.5% (active)
COc1ccc(/C=N/NC(=O)c2cc3cc(OC)c(OC)cc3[nH]2)cc1 | 8.04%
Cc1cc(N)ccc1N1CCCC1 | 7.13%
CC1=Nc2ccccc2/C1=C/c1sc(=N)n(-c2nccs2)c1O | 40.4% (active)
O=C(NNc1c2ccccc2nc2ccccc12)c1ccc(O)cc1O | 65.2% (active)

SMILES | inhibition
N#CCN(CC#N)C(=O)C1c2ccccc2Oc2ccccc21 | 0.3%
COC(=O)c1ccc(Cn2nnc3c(=O)[nH]c(C4CCN(S(=O)(=O)c5ccc(F)cc5)CC4)nc32)cc1 | 38% (active)
N#C/C(N=Nc1ccccc1O)=N\Nc1ccccc1O | 53.1% (active)
O=C1c2ccccc2-c2onc3ccc(NCCCn4ccnc4)c1c23 | 163% (active)
Oc1cccc(Nc2nc(O)c(/C=C3\C=Nc4ccccc43)s2)c1 | -7.79%
COC(=O)c1ccc(C2Nc3cccc4cccc(c34)N2)cc1 | 51.9% (active)
CCOc1ccc(/C=C2\SC(=S)N(C(C(=O)O)c3ccccc3)C2=O)cc1OC (stereo not given) | 43.8% (active)
COc1ccc(O)c(/C=N/Nc2nc(C)cc(-c3ccccc3)n2)c1 | 39% (active)
CC1(C)CC(=O)C2=C(C1)N1C(=C(C#N)C2c2ccc(Cl)cc2)N=C(N)c2ccccc21 (stereo not given) | 44% (active)
O=C(N/N=C/c1c[nH]c2ccccc12)c1sc2ccccc2c1Cl | 21.7%
Cc1ccc(C(=O)Nc2nnc(CC(=O)N/N=C/c3ccc(O)c(O)c3)s2)cc1 | -26.6%
CCOC(=O)/C(=N\Nc1ccc(Cl)cc1)c1csc(Nc2ccccc2)n1 | 14.4%
Cc1cc(-c2ccccc2)nc(N/N=C/c2ccc(O)cc2O)n1 | 70.4% (active)
CCn1c(CSc2nnc(-c3ccncc3)n2C)nc2cc(C(=O)O)ccc21 | 51.5% (active)
CCN(CC)C(=S)Sc1c(-c2ccccc2)c2cc(Cl)ccc2[nH]c1=O | 39.7% (active)
Cc1cc(O)ccc1N=Cc1c(C(F)(F)F)[nH][nH]c1=O | 12.2%
CCn1cc(C(=O)NCCCN2CCCC(C)C2)c(=O)c2cc(S(=O)(=O)N(C)C3CCCCC3)ccc21 (stereo not given) | 45.2% (active)
Cc1ccc(O)c(C(=O)c2cc(C#N)c(=O)n(-c3nccs3)c2)c1 | -1.15%
Oc1c(Br)cc(C=Nc2ccc3nc(-c4ccccc4)[nH]c3c2)c(O)c1Br | 5.82%
O=C(NCCC1=CCCCC1)C1CCN(S(=O)(=O)c2cccs2)CC1 | 25.6%
